Experimental data reported in PubChem BioAssay AID1018 (Sanford-Burnham Center for Chemical Genomics, 2008).
About 15 (0.007%) of roughly 200,000 compounds were called active. The list comes from a sample in which actives are over-represented; it also holds similar structures and randomly drawn compounds. Values without a mark were called inactive. No stated cut-off is given here; in the data, active means displacement above about 50%; inactive means the rest.

The compounds below were run against E3 ubiquitin-protein ligase XIAP (Homo sapiens) (UniProt P98170) (assay: XIAP antagonists, biochemical, IAP family, fluorescence polarization (AID 1018)). Conditions: XIAP BIR domain, fluorescence polarization peptide displacement; at 20 µM; active compounds read high.
E3 ubiquitin-protein ligase XIAP (Homo sapiens), sequence (P98170 whole entry, looked up, the tested form may be a part): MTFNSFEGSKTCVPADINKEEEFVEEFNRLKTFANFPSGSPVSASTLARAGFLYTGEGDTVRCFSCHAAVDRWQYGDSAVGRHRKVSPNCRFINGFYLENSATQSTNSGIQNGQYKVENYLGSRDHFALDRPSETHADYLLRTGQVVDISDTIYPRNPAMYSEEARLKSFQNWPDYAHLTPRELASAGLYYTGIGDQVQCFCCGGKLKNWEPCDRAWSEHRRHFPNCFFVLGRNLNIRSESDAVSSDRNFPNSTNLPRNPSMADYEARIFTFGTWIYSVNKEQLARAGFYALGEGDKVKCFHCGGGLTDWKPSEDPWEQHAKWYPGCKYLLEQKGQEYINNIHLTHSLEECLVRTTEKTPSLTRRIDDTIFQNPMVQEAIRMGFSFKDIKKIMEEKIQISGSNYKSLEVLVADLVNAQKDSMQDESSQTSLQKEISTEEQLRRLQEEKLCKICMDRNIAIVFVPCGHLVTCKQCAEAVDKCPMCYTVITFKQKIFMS

| SMILES | displacement |
| --- | --- |
| O=C(CNC(=O)c1ccc(N2C(=O)c3ccccc3C2=O)cc1)OCC(=O)c1ccc(Cl)cc1 | 77.6% (active) |
| CCOC(=O)C1(CC2CC2)CCN(Cc2ccc(O)c(Cl)c2)CC1 | -4.8% |
| CC(=O)C(C)Oc1cc(C)cc2oc(=O)c(C)c(C)c12 (stereo not given) | -5.9% |
| O=S(=O)(/C=C/c1ccccc1)N1CCN(c2ccccc2)CC1 | -3.9% |
| O=C(O)C(Cc1ccccc1)N1Cc2ccccc2C1=O (stereo not given) | -8.8% |
| O=C1c2ccccc2-c2onc3ccc(N4CCCC4)c1c23 | -14.9% |
| CS(=O)(=O)N(CC(=O)Nc1ccc2c(c1)OCO2)c1ccccc1 | 0.9% |
| CCOc1cc(N2CCOCC2)c(OCC)cc1NC(=O)CSc1ncccn1 | -8.5% |
| Cc1ccccc1NC(=O)Cc1c(O)c2ccccc2[nH]c1=O | -1.1% |
| O=C(O)CCCc1nc(-c2ccc(Cl)cc2)no1 | 70.8% (active) |
| Cc1ccc(Cn2nnc3c(=O)[nH]c(C4CCN(S(=O)(=O)c5ccccc5)CC4)nc32)cc1 | -5.4% |
| CCN(CC)S(=O)(=O)c1ccc(C)c(NC(=O)COC(=O)CNC(=O)c2ccc(C(C)(C)C)cc2)c1 | -10.4% |
| Cc1cccc(OCC(=O)NNC(=O)c2cccs2)c1 | -3.8% |
| COc1cc(OC)c(C(=O)NCC(c2cccs2)N(C)C)cc1OC (stereo not given) | -4.3% |
| Cc1cc(C)c(NC(=S)N(CCN(C)C)Cc2cccs2)c(C)c1 | -10.6% |
| O=C(CCCOc1ccccc1)Nc1ccc(S(=O)(=O)N2CCOCC2)cc1 | -4.6% |
| CC(C)(C)C1=C(C#N)C(c2ccncc2)C(C#N)=C(N)O1 (stereo not given) | -0.4% |
| c1ccc(Cn2nnc3c(NCc4ccc5c(c4)OCO5)nc(C4CC4)nc32)cc1 | -10.8% |
| CCOc1cccc2cc(C(=O)N3CCc4ccccc43)c(=O)oc12 | -88.7% |
| O=C(O)[C@H](Cc1ccccc1)N1Cc2ccccc2C1=O | 2.3% |
| CC1CN(CC(O)COC(c2ccccc2)c2ccccc2)CC(C)O1 (stereo not given) | -4.7% |
| Cc1ccc(NC(=O)c2ccc(Cl)nc2)cc1 | -3.5% |

| SMILES | displacement |
| --- | --- |
| COCCNC(=O)CCSCc1ccccc1F | -1.3% |
| Cc1ccc(Cn2cccc2C2=NC(C)CO2)cc1 (stereo not given) | -0.2% |
| Cc1nc(NCc2ccc3c(c2)OCO3)c2nnn(Cc3ccccc3)c2n1 | -8.1% |
| Cc1sc(N)c(C#N)c1C | -1.2% |
| CC1=C(C(=O)Nc2ccccc2)C(c2ccccc2[N+](=O)[O-])NC(=O)N1 (stereo not given) | -1.5% |
| CCOC(=O)c1ccc(NC(=O)N2CCN(CCc3ccccc3)CC2)cc1 | -8.1% |
| Cc1cccc(-c2n[nH]c(=S)n2-c2ccccc2)c1[N+](=O)[O-] | -3.7% |
| COc1ccc(CN2C(=O)c3cccnc3C2Nc2ccc(OC)c(Cl)c2)cc1 (stereo not given) | -2% |
| C=C(C)C1Cc2c(C)nn(-c3cccc4ccccc34)c2C1 (stereo not given) | -4.8% |
| O=C(c1ccc2c(=O)n(C3CCCC3)c(=S)[nH]c2c1)N1CCN(C2CCCCC2)CC1 | -21.2% |
| CC(C)Cn1c2c(c(O)c(C(=O)Nc3ccc(F)cc3)c1=O)CCCC2 | 0.5% |
| CCOc1ccccc1NC(=O)c1nc[nH]c1C(=O)Nc1ccccc1OCC | -4.1% |
| COCCNC(=O)NC(=O)COC(=O)c1ccc2[nH]c3c(c2c1)CCCC3 | -1.1% |
| O=C(COc1ccc(Cl)cc1[N+](=O)[O-])N/N=C/c1cccs1 | -10.2% |
| O=[N+]([O-])c1ccccc1OCCCN1CCOCC1 | -4.4% |
| CCN(CC)CCNC(=O)/C(=C/c1cn(CC)c2ccccc12)NC(=O)c1cc(OC)c(OC)c(OC)c1 | -5.1% |
| COc1ccccc1NCCC#N | -1.4% |
| Cc1ccc(Cn2nnc3c(=O)[nH]c(C4CCN(S(=O)(=O)c5ccc(C)cc5)CC4)nc32)cc1 | -2% |
| Cc1cccc(S(=O)(=O)NCC2CCCO2)c1 (stereo not given) | -6.3% |
| CN(C)CCCOC(=O)COc1ccc(C(C)(C)C)cc1 | -1.4% |
| CCOC(=O)N1CCN(c2cc(NCCC(=O)O)c3c4c(onc24)-c2ccccc2C3=O)CC1 | 67.3% (active) |
| CC(C)(C)n1nnnc1C(c1ccncc1)N(Cc1ccccc1)Cc1ccco1 (stereo not given) | -4.2% |

| SMILES | displacement |
| --- | --- |
| C=CC(=O)NCCCc1cc(C(C)(C)C)c(O)c(C(C)(C)C)c1 | -6.9% |
| O=C(O)CCCc1nc(-c2ccccc2)no1 | -1.3% |
| Cc1ccc(C)c(NC(=S)N(C)CCO)c1 | -3.7% |
| O=C(CN1CCOCC1)N1CCN(S(=O)(=O)c2ccccc2)C1c1ccccc1 (stereo not given) | -3.4% |
| O=C(COc1ccccc1)Nc1ccncc1 | -2.7% |
| O=C1c2ccccc2-c2onc3ccc(NCCCn4ccnc4)c1c23 | 70.1% (active) |
| N/C(=N\OC(=O)CCC1CCCC1)c1ccc([N+](=O)[O-])cc1 | -1.2% |
| CCC(C(=O)O/N=C(\N)c1ccc(Cl)cc1)c1ccccc1 (stereo not given) | -3.6% |
| Cc1ccc(C(=O)Nc2ncc(C)s2)o1 | -3.4% |
| COc1cccc(C(=O)COc2cccc(NC(=O)c3cccc([N+](=O)[O-])c3)c2)c1 | -1.9% |
| COc1ccc(N(CC(=O)NCCSC2CCCCC2)S(C)(=O)=O)c(OC)c1 | -4.6% |
| COc1ccc(OC)c(NC(=O)C23CC4CC(C2)CC(n2cnc(Br)n2)(C4)C3)c1 | -3.2% |
| O=C(c1ccc(F)cc1)N1CCCCC(Sc2nnnn2-c2ccccc2)C1=O (stereo not given) | -21.1% |
| CC(=O)OCCNc1cc(N2CCN(C)CC2)c2noc3c2c1C(=O)c1ccccc1-3 | -1.6% |
| CCOC(=O)N1CCN(c2cc(NCCO)c([N+](=O)[O-])c3nonc23)CC1 | -2.9% |
| CCOC(=O)Nc1ccc(OC)cc1S(=O)(=O)N1CCCCC1 | -2.5% |
| CCC(Oc1ccccc1)C(=O)N1CC(C)CC(C)C1 (stereo not given) | 2.4% |
| COc1ccc(CN2C(=O)c3cccnc3C2Nc2cc(Cl)ccc2OC)cc1 (stereo not given) | 63.8% (active) |
| CCCCOC(=O)Nc1ccc(OC)cc1S(=O)(=O)N1CCOCC1 | 58.7% (active) |
| CCCOC(=O)/C(=C\C=C\c1ccco1)NC(=O)c1ccccc1 | -0.1% |
| CCN(c1ccccc1)S(=O)(=O)c1cc(C(=O)Nc2ccccc2Cl)ccc1F | -5.8% |
